The record followed here is the supplement of paper PMC3334620.

In all, about 33,000 sequences were measured (“E-score (-0.5 to 0.5)”: median about -0.021, highest 2% from about 0.32 on). The list comes from a sample in which the highest values are over-represented; it also holds similar and randomly drawn sequences.

The assay deals with T1, Zap1 (UniProt P47043).
T1 sequence: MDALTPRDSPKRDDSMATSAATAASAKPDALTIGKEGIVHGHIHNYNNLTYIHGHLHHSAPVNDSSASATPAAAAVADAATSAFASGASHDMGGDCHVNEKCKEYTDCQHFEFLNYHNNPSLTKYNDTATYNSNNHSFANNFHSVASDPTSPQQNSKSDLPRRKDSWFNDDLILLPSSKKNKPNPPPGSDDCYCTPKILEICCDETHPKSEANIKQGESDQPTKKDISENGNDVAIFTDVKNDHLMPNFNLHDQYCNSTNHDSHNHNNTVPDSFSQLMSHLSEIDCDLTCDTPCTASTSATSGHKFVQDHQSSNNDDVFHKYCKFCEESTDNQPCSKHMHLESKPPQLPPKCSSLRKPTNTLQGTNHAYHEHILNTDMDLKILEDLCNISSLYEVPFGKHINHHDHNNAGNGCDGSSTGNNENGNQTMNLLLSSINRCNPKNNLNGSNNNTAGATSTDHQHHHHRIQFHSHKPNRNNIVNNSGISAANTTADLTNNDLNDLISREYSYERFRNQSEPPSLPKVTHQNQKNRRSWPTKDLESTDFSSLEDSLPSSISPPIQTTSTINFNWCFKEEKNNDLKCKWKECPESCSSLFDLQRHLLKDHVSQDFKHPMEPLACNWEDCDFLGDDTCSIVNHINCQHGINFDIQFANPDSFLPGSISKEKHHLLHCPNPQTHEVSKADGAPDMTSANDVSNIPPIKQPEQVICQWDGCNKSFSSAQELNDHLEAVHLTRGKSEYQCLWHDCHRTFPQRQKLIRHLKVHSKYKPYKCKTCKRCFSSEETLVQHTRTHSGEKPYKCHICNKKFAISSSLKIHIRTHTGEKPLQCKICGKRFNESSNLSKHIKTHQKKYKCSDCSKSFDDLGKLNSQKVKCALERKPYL
Description: PBM E-score (8-mer binding enrichment) (E-score (-0.5 to 0.5)); higher = stronger / more preferred TF binding. The following applies: protein concentration: 200 nM; construct: GST-full length. As to the method:
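Universal 'all 10-mer' protein binding microarrays (Agilent AMADID 015681) probed with GST-tagged S. cerevisiae TFs (full-length or DBD) made by in vitro transcription/translation (PURExpress), about 100-200 nM. Bound TF was detected with fluorescent anti-GST. Each ungapped 8-mer (which stands for itself and its reverse complement) is scored by the PBM enrichment score (E-score), a modified Wilcoxon-Mann-Whitney statistic from -0.5 to +0.5, computed with the Universal PBM Analysis Suite. Scale: above 0.35 generally sequence-specific binding.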
For the sequence CAGTACTA, the “PBM E-score” value amounted to 0.164. To ACCCCTTA belongs 0.344; to ACAACTAT, 0.204; to TAACCCGA, 0.345. To ATCCTTGG belongs -0.139. GAAGCAAC: the “PBM E-score” value amounted to 0.106.

In the case of AGGGTGAG, the “PBM E-score” value came to -0.118.

Regarding GGGGTGAC, the “PBM E-score” value turned out to be 0.337. On to CGGGTTAC, for which the “PBM E-score” value stood at 0.439. In the case of CCACAAGC, the “PBM E-score” value stood at 0.0428. As for GTGGTTGA, the “PBM E-score” value is 0.0163. GAGTAACA: the “PBM E-score” value is 0.135. Turning to CAGTACCG, the “PBM E-score” value was 0.104. Take TAGGGTGA: the “PBM E-score” value is 0.299. Turning to AGCTCTTG, the “PBM E-score” value was found to be -0.246. On to CACTGGTC, for which the “PBM E-score” value is -0.0725. Turning to ATTTGCCG, the “PBM E-score” value was -0.168.

For the sequence TAGGTTGA, the “PBM E-score” value is 0.101. With CATAACAA, the “PBM E-score” value was 0.179. To GCCCTAGC belongs -0.148.

Regarding CGTTATCA, the “PBM E-score” value is 0.0155. On to AGGTCACC, for which the “PBM E-score” value came out at 0.37. To CCCAACCC belongs 0.163; to AAAGGGGG, -0.385. Consider ACCTACAA, for which the “PBM E-score” value turned out to be 0.178. In the case of GCCATCCA, the “PBM E-score” value came out at -0.197.

Regarding ACCGCAAT, the “PBM E-score” value was found to be 0.319. In the case of ACCAAGGG, the “PBM E-score” value amounted to 0.178. Turning to GTGCACGA, the “PBM E-score” value came out at 0.0644. To CCTTGTTA belongs 0.12. In the case of AGCGTTAG, the “PBM E-score” value was -0.147.

Regarding AGTAGCGG, the “PBM E-score” value amounted to -0.125. As to GCTTTGAC, the “PBM E-score” value is 0.0804. Consider ACCCTGTG, for which the “PBM E-score” value is 0.367. To TAACCGGA belongs 0.364.

On to AGAAACCG, for which the “PBM E-score” value came out at 0.0611. Turning to CGTCCTCA, the “PBM E-score” value came out at -0.162.

With GACCCAAA, the “PBM E-score” value was 0.299. On to AGAGAAAC, for which the “PBM E-score” value is -0.0339. With ACAGAAAG, the “PBM E-score” value is 0.11.

For the sequence CCGTACCC, the “PBM E-score” value was 0.275. To GACCAAGA belongs 0.0225; to CCATTGAA, 0.174.

As to CTGGCCCA, the “PBM E-score” value worked out at -0.095.

As to ATGGGGTA, the “PBM E-score” value came to 0.326. On to CTACCCTC, for which the “PBM E-score” value was found to be 0.35. In the case of TACCATAA, the “PBM E-score” value stood at 0.367. To GCGCCTAA belongs 0.0328; to AGAACCGG, -0.0565; to AAAGGTGG, 0.158.

CTTTCGCC: the “PBM E-score” value was -0.179. On to CAATACCC, for which the “PBM E-score” value was 0.214. For the sequence ACCTTTTA, the “PBM E-score” value is 0.411. Regarding CACCATAA, the “PBM E-score” value is 0.0248. To AACCCATA belongs 0.391; to CAACCTTC, 0.313. To TACCCTAA belongs 0.435; to CCTACCTC, 0.125; to AAGGTCAA, 0.279.

With AGAACCAG, the “PBM E-score” value is 0.0863. In the case of CCGGGCGC, the “PBM E-score” value was -0.315. To AACCCTCT belongs 0.27; to GGGGGGTA, -0.0438. On to TATCGATA, for which the “PBM E-score” value is 0.285. On to TGACACCA, for which the “PBM E-score” value came to -0.0107. To TAAGGTCA belongs 0.341; to CGGTTACC, 0.444. As for CAAGACTC, the “PBM E-score” value came to -0.0977. For TCCCTCAA, the “PBM E-score” value stood at 0.014. On to ACTGTGGG, for which the “PBM E-score” value was determined as -0.145. On to ACCTATCC, for which the “PBM E-score” value was 0.152. GGGGTTAA: the “PBM E-score” value was 0.403. To CTTGACCC belongs 0.311. In the case of ACCCACCC, the “PBM E-score” value is 0.373. ATGTAACC: the “PBM E-score” value came to 0.395. Regarding GACCTCTC, the “PBM E-score” value is 0.203. With ACGTCACC, the “PBM E-score” value was determined as 0.0378. On to ATAGGTAA, for which the “PBM E-score” value stood at 0.323. To AAGATGCA belongs 0.0988; to CCCATAAG, 0.236. Turning to CAAGGTTC, the “PBM E-score” value is 0.0224. For GAGAGCTA, the “PBM E-score” value came out at -0.305. With TATCGACA, the “PBM E-score” value was found to be 0.0537. ACCTACCA: the “PBM E-score” value was 0.126.

As for GCCCAAAA, the “PBM E-score” value is 0.179. As for ATTACCTG, the “PBM E-score” value was 0.149.
